Screening results deposited in PubChem by National Center for Advancing Translational Sciences (NCATS).
15-hLO-2 inh = blocks human 15-lipoxygenase 2 activity; O15296; purified 15hLO-2, xylenol orange hydroperoxide absorbance; Potency, µM (doses to about 57.1 µM), for inactives: at the top dose activity change, negative = inhibition, hits mostly inhibitors; hit rate 0.56% among 110,000; also: potency is read from the fitted curve at half-maximal effect; nearly all actives have a fitted effect of over 60% in size
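Read-out: hydroperoxide product oxidises ferrous iron, measured as xylenol orange complex via the 573-to-405 nm absorbance ratio after 30 min. Reaction: 50 nM enzyme, 15 min compound preincubation, 45 uM arachidonic acid, 90 min RT, Hepes pH 7.5 with Triton X-100.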
IMPase Li cell = membrane-permeable IMPase blocker, potentiated with lithium; CHO-M1 cells, IP1 TR-FRET (IP-One), carbachol + lithium; Potency, µM (doses to about 59.4 µM), without a hit: top-dose activity, negative = IMPase inhibition, most hits filed as inhibitors; hit rate 0.35% among 210,000; AID 1457;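 also: IP1 builds up when IMPase is blocked and the TR-FRET signal falls; potency is read from the fitted curve at half-maximal effect; plate controls were basal vehicle for no effect and high inhibitor control for full effect; nearly all actives have a fitted effect of over 50% in size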
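Readout is a homogeneous TR-FRET IP1 immunoassay (Ex 320, Em 665 and 620), where raised cytosolic IP1 lowers signal. Cells were CHO-M1 treated 30 min at 37C with test compounds plus a little lithium; AC50 values came from Hill-equation fitting.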
HPGD inh = blocks human HPGD enzyme activity. P15428. purified HPGD, NADH fluorescence kinetic, PGE2 substrate. Potency, µM, for inactives: at the top dose activity change, negative = inhibition, most hits filed as inhibitors. hit rate 4.3% among 150,000. AID 894; active = well fitted inhibition curve with a large enough effect, not every such curve was filed as active; inconclusive = small, poorly fitted or top-dose-only effect, or another doubt; inactive = no such curve, though single readings can be large or run the other way; also: potency is read from the fitted curve at half-maximal effect
Target sequence (P15428 whole entry, looked up): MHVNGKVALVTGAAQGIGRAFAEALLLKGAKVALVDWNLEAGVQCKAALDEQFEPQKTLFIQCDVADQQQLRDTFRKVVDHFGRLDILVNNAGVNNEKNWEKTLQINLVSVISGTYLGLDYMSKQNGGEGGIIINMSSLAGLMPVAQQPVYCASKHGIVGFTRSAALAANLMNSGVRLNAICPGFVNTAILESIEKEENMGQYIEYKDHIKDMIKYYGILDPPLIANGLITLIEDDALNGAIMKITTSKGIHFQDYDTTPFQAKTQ
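20 nM HPGD preincubated 15 min at room temperature with compound in 50 mM Tris-HCl pH 8, 0.01% Tween 20. Started with 1 mM NAD+ and 30 uM prostaglandin E2; NADH fluorescence (360/450 nm) read 5 times over 30-s intervals, last minus first.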
PNC assembly inh = perinucleolar compartment assembly inhibition. PC3M PTB-GFP, PNC prevalence imaging, 16 h; hits give low values. activity change (PNC), negative = inhibition, % at 10 µM. hit rate 3.1% among 140,000;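 active = readout at or below -70, meaning at least 70% loss of cells showing the perinucleolar compartment, a nuclear body marking cancer cells; inconclusive = readout between -30 and a set limit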;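 also: plate controls were DMSO wells for no effect and camptothecin positive control wells for full effect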
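Compounds are pinned in duplicate onto adhered PC3M cells stably expressing GFP-tagged PTB and incubated 16 h at 37 C. Cells are then fixed, nuclei stained with Hoechst, and PNC-positive cells counted.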
IMPase cell inh = IMPase inhibition in cells; P97697; CHO-M1 cells, IP1 accumulation, HTRF TR-FRET ratio; inhibition (IP1 accumulation), % at 46.1 µM; 120,000 tested, under 10 active; active = well fitted curve in the direction sought with a large enough effect in the signal ratio, not every such curve was filed as active; inconclusive = small, poorly fitted or top-dose-only effect, or a change in a side signal; inactive = no such curve, though single readings can be large or run the other way; the % refers to the signal ratio;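 also: cells stimulated with carbachol in lithium chloride buffer; plate controls were DMSO basal wells for no effect and reference inhibitor wells for full effect; higher means more IMPase inhibition seen as more IP1 and lower FRET ratio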
Target sequence (P97697 whole entry, looked up): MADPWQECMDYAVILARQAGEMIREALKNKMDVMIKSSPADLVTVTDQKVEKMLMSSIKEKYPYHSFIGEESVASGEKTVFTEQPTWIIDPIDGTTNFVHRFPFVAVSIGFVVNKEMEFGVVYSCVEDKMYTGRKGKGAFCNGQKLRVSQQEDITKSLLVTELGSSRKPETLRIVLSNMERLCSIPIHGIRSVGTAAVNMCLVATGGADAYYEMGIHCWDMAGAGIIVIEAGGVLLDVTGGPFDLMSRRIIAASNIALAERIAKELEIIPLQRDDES
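Seeded CHO-M1 cells were dosed with compound at up to 46 uM, stimulated with carbachol for 30 min, then lysed in IP-One detection reagents. Higher IP1 lowers the TR-FRET signal.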
ALOX12 inhib = 12-hLO (ALOX12) enzyme inhibition; P18054; purified 12-hLO, xylenol orange hydroperoxide absorbance; Potency, µM (series often up to 57.1 µM), inactives show at the highest dose activity change, negative = inhibition, actives largely listed as inhibitors; hit rate 0.12% among 150,000; also: potency is read from the fitted curve at half-maximal effect; nearly all actives have a fitted effect of over 55% in size
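Hydroperoxide output read as Fe(III)-xylenol orange absorbance, 573-to-405 nm ratio, after 30 min reaction with 40 uM arachidonic acid. Enzyme: 150 nM purified human 12hLO, 15 min compound preincubation; 25 mM Hepes pH 7.0, room temperature.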
* = called active by the depositor; [ ] = another dose, or the depositor's remark. Rows were chosen to be rich in hits. Some 5.3% of all compounds tested hit in one or more screens of this group. Unless noted, calls follow the shape of the dose curve; as a rule, active = well fitted curve in the direction sought with a large enough effect; inconclusive = small, poorly fitted or top-dose-only effect, or another doubt; inactive = no such curve, though single readings can be large; an effect the other way counts as inactive or inconclusive. Unless noted, % is scaled to controls: 0 for no effect and ±100 for the full control effect.

Results for CN(C)c1ccc(O)c2c1C[C@@H]1C[C@H]3C(N(C)C)C(=O)C(C(N)=O)=C(O)[C@@]3(O)C(=O)C1=C2O (some centres not stated) ?
15-hLO-2 inh: -2.5%; HPGD inh: 28.2µM*; ALOX12 inhib: -10.2%

Results for CCOc1cc(/C=N/NC(N)=O)cc(Br)c1OCC(=O)Nc1cccc2ccccc12 ?
15-hLO-2 inh: -14.2%; IMPase Li cell: 6.2%[38.3 µM]; HPGD inh: -16.1%; PNC assembly inh: -0.3; IMPase cell inh: 11.5; ALOX12 inhib: 4.6%

What do the screens show for `Cc1ccc(OCC(O)C(C)NC(C)C)c2c1CCC2` (configuration not stated)?
IMPase Li cell: inconclusive; HPGD inh: -8.6%

How did COc1ccccc1CNC(=O)C1CC(=O)N(C2CCCC2)C1 (configuration not stated) do in these assays?
15-hLO-2 inh: -0.2%; IMPase Li cell: -9.1%[38.3 µM]; HPGD inh: -15.6%; PNC assembly inh: -18.6; IMPase cell inh: 0.1; ALOX12 inhib: 0.5%

What do the screens show for `C[C@@H](C(=O)O)c1ccc(C(=O)c2cccs2)cc1`?
15-hLO-2 inh: 2.0%[25.6 µM]; IMPase Li cell: -27.1%; HPGD inh: -17.5%; IMPase cell inh: -21.5[20.6 µM]; ALOX12 inhib: -4.1%[25.6 µM]

What do the screens show for `CCCn1c(=N)c(C(=O)NC2CCCCC2)cc2c(=O)n3cc(C)ccc3nc21`?
IMPase cell inh: 1.1

How did COc1ccc(C(=O)COC(=O)CNC(=O)C2CCCCC2)c(OC)c1 do in these assays?
15-hLO-2 inh: -4.0%; IMPase Li cell: 8.3%[38.3 µM]; HPGD inh: 25.1µM*; PNC assembly inh: -16.5; IMPase cell inh: -10.8; ALOX12 inhib: -1.0%

What do the screens show for `C=CCNc1nnc(SC2CC(=O)N(c3ccc(OCCC)cc3)C2=O)s1` (configuration not stated)?
15-hLO-2 inh: -25.8%; IMPase Li cell: 23.8%[38.3 µM]; HPGD inh: 14.1µM*; PNC assembly inh: 38.2; IMPase cell inh: 6.5; ALOX12 inhib: 3.8%

Results for O=c1[nH]c(CN2CCOCC2)nc2ccccc12 ?
IMPase Li cell: 0.5%

What do the screens show for `COc1ccccc1N1CCN(C2CCN(C(=O)COc3cccc(C)c3)CC2)CC1`?
IMPase Li cell: -0.1%; HPGD inh: -9.6%; PNC assembly inh: inconclusive; ALOX12 inhib: -1.0%

Results for COc1ccc(-n2cc(CNCc3cnc4ccccn34)c(-c3cccc(F)c3)n2)cc1 ?
IMPase Li cell: 1.0%

Results for O=S(=O)(c1cccc2c(S(=O)(=O)N3CCCC3)cccc12)N1CCCC1 ?
15-hLO-2 inh: -6.0%; IMPase Li cell: 12.3%[38.3 µM]; HPGD inh: 0.4%; PNC assembly inh: -129.2*; IMPase cell inh: 4.8; ALOX12 inhib: 4.6%

How did O=C(Nc1nnc(C2CC2)s1)c1cc(-c2ccccc2)nn1-c1ccccc1 do in these assays?
15-hLO-2 inh: 26.0%; IMPase Li cell: -2.6%[38.3 µM]; HPGD inh: -8.6%; PNC assembly inh: -81.5*; IMPase cell inh: 0.9; ALOX12 inhib: 1.0%

What do the screens show for `COc1cccc(-c2nc(Oc3cccc(C)c3C)c3ccccc3n2)c1O`?
IMPase Li cell: 0.3%; HPGD inh: -13.8%; PNC assembly inh: -8.9; IMPase cell inh: -10.3; ALOX12 inhib: 0.3%

Results for Cc1ccc(C)n1-c1ccc(C(=O)N/N=C/c2ccncc2)cc1 ?
IMPase Li cell: 0.4%

How did Cc1ccc(NC(=S)c2nc3ccccc3[nH]2)c(C)c1 do in these assays?
IMPase Li cell: 9.7%; HPGD inh: 31.6µM*; PNC assembly inh: 15.1; ALOX12 inhib: -5.2%

Results for O=C(OCc1nnc(-c2ccccc2)o1)c1ccc(CO)cc1 ?
IMPase Li cell: -3.4%

What do the screens show for `Cc1ccc(N2CCN(C(=O)c3ccccc3Br)CC2)c(C)c1`?
15-hLO-2 inh: -13.6%; IMPase Li cell: 9.3%[38.3 µM]; HPGD inh: 25.1µM*; PNC assembly inh: -29.6; IMPase cell inh: 4.3; ALOX12 inhib: -17.0%

How did COC(=O)c1cc(NC(=O)c2c(F)c(F)c(F)c(F)c2F)cc(C(=O)OC)c1 do in these assays?
IMPase Li cell: -2.9%; HPGD inh: -22.9%; PNC assembly inh: -16.9; ALOX12 inhib: -0.1%

Results for Cn1c(=O)c2c(nc(CN3CCC(C(N)=O)CC3)n2Cc2ccccc2F)n(C)c1=O ?
15-hLO-2 inh: 16.1%; IMPase Li cell: -6.5%[38.3 µM]; HPGD inh: -7.2%; PNC assembly inh: -115.1*; IMPase cell inh: 6.7; ALOX12 inhib: 6.7%
